Legend:
Assay in all cases: PBM binding z-score (relative to random genomic background probes); higher = stronger binding; sequences stand for … in GC…GCGATTGACAGCGTAGAATGAAGG
[1] = test system: FXR:RXRa (NR concentration 270 nM, RXRa partner concentration 90 nM)
Summary of the method: (§1)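 Each nuclear receptor dimer, without ligand, was incubated for 1 h on custom Agilent 4×180K protein-binding microarrays. Binding was detected with antibodies against each partner (one per run), and scanned fluorescence was regression-normalized. The binding z-scores are referenced to random human genomic background probes.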

[2] = test system: LXRa:RXRa (NR concentration 270 nM, RXRa partner concentration 90 nM)
Summary of the method: as §1

[3] = test system: LXRa homodimer (NR concentration 270 nM)
Summary of the method: as §1

[4] = test system: LXRb:RXRa (NR concentration 270 nM, RXRa partner concentration 90 nM)
Summary of the method: as §1

[5] = test system: LXRb homodimer (NR concentration 270 nM)
Summary of the method: as §1

[6] = test system: PPARa:RXRa (NR concentration 270 nM, RXRa partner concentration 90 nM)
Summary of the method: as §1

[7] = test system: PPARg:RXRa (NR concentration 180 nM, RXRa partner concentration 90 nM)
Summary of the method: as §1

[8] = test system: PPARg:RXRa 270nM:90nM, anti-RXR (NR concentration 270 nM, RXRa partner concentration 90 nM)
Summary of the method: as §1

[9] = test system: PPARg:RXRa 30nM:10nM, anti-RXR (NR concentration 30 nM, RXRa partner concentration 10 nM)
Summary of the method: as §1

[10] = test system: PPARg:RXRa 90nM:30nM, anti-RXR (NR concentration 90 nM, RXRa partner concentration 30 nM)
Summary of the method: as §1

[11] = test system: PPARg:RXRa DBDmut IVT, anti-RXR (DBD mutation: RXRa K156A/R161A, NR concentration 270 nM, RXRa partner concentration 90 nM)
Summary of the method: as §1

[12] = test system: PPARg:RXRa IVT, anti-PPARg (NR concentration 270 nM, RXRa partner concentration 90 nM)
Summary of the method: as §1

[13] = test system: PPARg DBDmut:RXRa IVT, anti-PPARg (DBD mutation: PPARg1 K132A/R137A, NR concentration 270 nM, RXRa partner concentration 90 nM)
Summary of the method: as §1

[14] = test system: PPARg DBDmut IVT, anti-PPARg (DBD mutation: PPARg1 K132A/R137A, NR concentration 270 nM)
Summary of the method: as §1

[15] = test system: PPARg homodimer (NR concentration 180 nM)
Summary of the method: as §1

[16] = test system: PXR:RXRa (NR concentration 270 nM, RXRa partner concentration 90 nM)
Summary of the method: as §1

[17] = test system: PXR homodimer (NR concentration 270 nM)
Summary of the method: as §1

[18] = test system: RARa:RXR (NR concentration 270 nM, RXRa partner concentration 90 nM)
Summary of the method: as §1

[19] = test system: RARa homodimer (NR concentration 270 nM)
Summary of the method: as §1

[20] = test system: RARb:RXRa (NR concentration 270 nM, RXRa partner concentration 90 nM)
Summary of the method: as §1

Sequence | PBM binding z-score [1] | PBM binding z-score [2] | PBM binding z-score [3] | PBM binding z-score [4] | PBM binding z-score [5] | PBM binding z-score [6] | PBM binding z-score [7] | PBM binding z-score [8] | PBM binding z-score [9] | PBM binding z-score [10] | PBM binding z-score [11] | PBM binding z-score [12] | PBM binding z-score [13] | PBM binding z-score [14] | PBM binding z-score [15] | PBM binding z-score [16] | PBM binding z-score [17] | PBM binding z-score [18] | PBM binding z-score [19] | PBM binding z-score [20]
ATCTCTAGGTAACAAGTTCGGTGAAAGAGAGGAC | 0.656 | 0.804 | 0.56 | 0.383 | 0.814 | 0.973 | 1.13 | 1.67 | 0.766 | 1.35 | 3.31 | 2.96 | 1.06 | 0.893 | 1.01 | 0.677 | 0.713 | 0.675 | 0.59 | 0.969
CTCGAAAGGTCGGTTGAGGTGGGTATACGGATAA | 2.11 | 1.35 | 0.0862 | 1.31 | 0.332 | 2.36 | 0.284 | 0.726 | 0.0658 | 0.243 | -0.182 | 0.818 | -0.122 | -0.109 | 1.13 | 2.08 | 0.36 | 1.53 | 0.507 | 2.99
CCAGACAGGTGAGAACGTAACTCAGCCTCGATTA | -0.0139 | -0.0409 | 0.178 | 0.22 | -0.463 | 0.136 | 0.444 | -0.545 | -0.231 | -0.422 | 0.85 | 0.49 | 0.0295 | -0.354 | 0.692 | -0.267 | 0.209 | -0.0422 | 0.428 | 0.192
CCTACTGGGCCACGAACGGTCATTGATTCAGTGA | 0.0231 | 1.38 | 0.691 | -0.0702 | -0.838 | 0.858 | 1.47 | 1.36 | -0.262 | 0.515 | 5.64 | 4.88 | -0.4 | -0.69 | 0.254 | -0.201 | -0.435 | 0.0689 | -0.329 | 1.42
TCGAGTTGGTTAGGGGCATTCAGAATGGCGTCGA | 0.222 | 0.121 | -0.233 | 0.793 | -0.112 | 0.575 | -0.307 | 0.595 | 0.687 | 0.343 | 0.816 | -0.123 | -0.765 | -0.477 | 0.182 | 1.14 | 2.82 | 0.232 | 0.104 | 0.514
TCTTGTAGATCACCAGGTTAAGAAAGCTGGCCAA | 0.657 | 0.602 | -0.148 | 0.696 | 0.00375 | 1.47 | 0.304 | 2.21 | 3.04 | 2.67 | 2.51 | 1.98 | -0.0157 | 0.181 | 0.18 | 0.513 | -0.16 | 0.889 | 0.399 | 0.639
TCTCCGAGGACACGAAAGGTCAGAGCTCGACATC | 3.26 | 3.9 | 2.63 | 3.48 | 0.562 | 3.68 | 1.53 | 2.82 | 2.39 | 2.44 | 1.67 | 1.97 | 0.778 | 0.343 | 2.54 | 4.22 | 0.558 | 4.27 | 0.52 | 4.47
TCTGCTATGTCAGTTGGTCAGCTAACGAGCTGCC | -0.167 | -0.237 | -1.15 | -0.392 | -0.0439 | -0.108 | -0.623 | 0.446 | 0.854 | 0.78 | 0.621 | 0.807 | -0.394 | 0.0922 | -0.53 | -0.0982 | -1.36 | -0.0374 | -1.02 | 0.481
TAGCGTAGGTCATGCGGGCCAGTATAGTGTCGGC | 4.01 | 3.6 | 0.172 | 2.19 | -0.449 | 3.68 | 1.98 | 2.43 | 0.234 | 1.45 | 0.799 | 2.08 | 0.502 | -0.521 | 0.769 | 2.18 | -0.691 | 2.98 | -0.473 | 3.77
CCTCGGAGGACAACAGGAGGTCAGAGGTGCCAGA | 1.07 | 1.95 | 2.19 | 1.34 | -0.628 | 2.04 | 1.1 | 1.57 | -0.13 | 0.94 | -0.227 | 0.737 | -1.23 | -1.03 | 1.99 | 2.36 | 0.719 | 2.6 | 0.638 | 3
ATCTCTAGGTAAAAGTTCAGTGACTCCCGAGGAT | 1.09 | 2.16 | 1.64 | 1.38 | 0.749 | 4.12 | 8.08 | 8.15 | 8.38 | 8.98 | 2.54 | 3.69 | 1.46 | 1.46 | 1.59 | 2.36 | 1.59 | 1.97 | 0.841 | 2.39
TCTAGTTGGTAAAAGGTCACACACTCGAAATGCG | 5.62 | 5.67 | 4.26 | 5.25 | 1.91 | 5.95 | 8.69 | 8.46 | 8.09 | 9.72 | 3.1 | 5.1 | 1.72 | 2.8 | 5.34 | 5.37 | 2.68 | 6.35 | 5.12 | 4.93
TCTTGTAGATCAACAGGAGGATAAGAAAGATCGA | 0.307 | 0.0206 | -0.000187 | 0.226 | -0.349 | 0.337 | 0.379 | 0.997 | 2.56 | 1.61 | 1.64 | 0.232 | 0.62 | 0.57 | 0.00545 | 0.187 | 0.0396 | 0.295 | -0.0742 | -0.284
TAGCTTAGGTCATTCAGGGGCCAGTATAGAAAGC | 4.82 | 4.33 | 0.984 | 3.31 | 1.67 | 3.69 | 1.38 | 2 | 0.369 | 1.11 | 1.24 | 1.84 | 0.465 | 1.33 | 2.5 | 2.96 | 0.636 | 4.06 | 0.433 | 3.88
